This note sets out measurements from the supplement of paper PMC12645437, “Orthogonal IMiD-Degron Pairs Induce Selective Protein Degradation in Cells” (ACS Chemical Biology, 2025).

In all, about 8,300 sequences were measured (“log2 fold change of degron read counts, EGFP-low vs EGFP+ sorted cells (limma voom), compound-induced degradation”: median about -1.1, highest 2% from about 3.2 on). The sample as a whole holds a higher share of the highest values than the screen did.

This test addresses T1, CRBN, Q96SW2.
T1 chain: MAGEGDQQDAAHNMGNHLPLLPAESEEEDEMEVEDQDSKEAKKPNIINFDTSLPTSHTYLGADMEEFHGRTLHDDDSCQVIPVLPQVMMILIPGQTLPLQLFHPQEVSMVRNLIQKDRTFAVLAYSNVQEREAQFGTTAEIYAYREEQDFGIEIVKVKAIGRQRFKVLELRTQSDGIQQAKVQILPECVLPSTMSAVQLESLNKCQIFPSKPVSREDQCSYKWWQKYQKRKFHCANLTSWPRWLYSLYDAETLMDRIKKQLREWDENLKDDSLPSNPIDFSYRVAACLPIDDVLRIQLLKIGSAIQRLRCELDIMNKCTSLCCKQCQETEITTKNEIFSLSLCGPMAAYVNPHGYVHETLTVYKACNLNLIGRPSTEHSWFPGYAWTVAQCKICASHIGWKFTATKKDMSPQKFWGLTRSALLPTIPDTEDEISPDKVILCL
In words: log2 fold change of degron read counts, EGFP-low vs EGFP+ sorted cells (limma voom), compound-induced degradation; higher = more compound-induced degradation of the degron-EGFP fusion; degrons are variants of IKZF1/3 zinc finger 2; compound dose not given here. The following applies: Jurkat, 18 h.

The mark [1] stands for this setting: compound: compound 19 (5-tert-butyl-thalidomide).
The mark [2] stands for this setting: compound: compound 22 (5-morpholino-thalidomide).
[3] abbreviates: compound: compound 33 (diphenyl IMiD analogue).
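Also: pooled lentiviral library of zinc finger degron-EGFP fusions in mCherry-positive Jurkat cells, FACS-sorted after compound exposure, with degron abundance counted by next-generation sequencing.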

With FCCDICGAFFTQKGNLLRHIKL [46F_47C_49D_50I_52G_53A_54F_55F_67L_, Q9UKT9], the “log2 fold change of degron read counts” value was -0.849 under setting [1], -1.43 under setting [2], -0.311 under setting [3] and -2.26 (compound: thalidomide).

Turning to FSCPQCGAHFTQKGNLLRHIKL [46F_47S_49P_50Q_52G_53A_54H_55F_67L_, Q9UKT9], the “log2 fold change of degron read counts” value by setting is: under setting [1], -1.06; under setting [2], -2.04; under setting [3], -0.649; (compound: thalidomide) -1.51.

On to FSCSVCGHMFTQKGNLLRHIKL [46F_47S_49S_50V_52G_53H_54M_55F_67L_, Q9UKT9], for which the “log2 fold change of degron read counts” value is -2.17 under setting [1], -2.85 under setting [2], -2.33 under setting [3] and -2.67 (compound: thalidomide).

On to FHCNICGAGFTQKGNLLRHIKL [46F_47H_49N_50I_52G_53A_54G_55F_67L_, Q9UKT9], for which the “log2 fold change of degron read counts” value is 1.76 under setting [1], 0.175 under setting [2], 1.2 under setting [3] and -0.885 (compound: thalidomide).

On to FSCPICGRFFTQKGNLLRHIKL [46F_47S_49P_50I_52G_53R_54F_55F_67L_, Q9UKT9], for which the “log2 fold change of degron read counts” value is -0.54 under setting [1], -1.4 under setting [2], -0.477 under setting [3] and -1.17 (compound: thalidomide).

For the sequence FKCEICGRDFTQKGNLLRHIKL [46F_47K_49E_50I_52G_53R_54D_55F_67L_, Q9UKT9], the “log2 fold change of degron read counts” value is, setting by setting: under setting [1], -3.16; under setting [2], -3.46; under setting [3], -3.24; (compound: thalidomide) -2.51.

With FYCPICGRFFTQKGNLLRHIKL [46F_47Y_49P_50I_52G_53R_54F_55F_67L_, Q9UKT9], the “log2 fold change of degron read counts” value was -0.827 under setting [1], -0.851 under setting [2], -1 under setting [3] and -2.07 (compound: thalidomide).

For LLCEICGFACTQKGNLLRHIKL [46L_47L_49E_50I_52G_53F_54A_55C_67L_, Q9UKT9], the “log2 fold change of degron read counts” value runs as follows: under setting [1], 0.644; under setting [2], -0.727; under setting [3], 0.56; (compound: thalidomide) 1.35.

On to FLCDQCGAYFTQKGNLLRHIKL [46F_47L_49D_50Q_52G_53A_54Y_55F_67L_, Q9UKT9], for which the “log2 fold change of degron read counts” value is, setting by setting: under setting [1], -3.04; under setting [2], -2.52; under setting [3], -2.25; (compound: thalidomide) -2.41.

In the case of LLCEICGFQCTQKGNLLRHIKL [46L_47L_49E_50I_52G_53F_54Q_55C_67L_, Q9UKT9], the “log2 fold change of degron read counts” value under setting [1] worked out at 0.49, the “log2 fold change of degron read counts” value under setting [2] was -0.719, the “log2 fold change of degron read counts” value under setting [3] came out at 0.751 and the “log2 fold change of degron read counts” value (compound: thalidomide) worked out at 1.99.

In the case of LMCEICGFQCTQKGNLLRHIKL [46L_47M_49E_50I_52G_53F_54Q_55C_67L_, Q9UKT9], the “log2 fold change of degron read counts” value by setting is: under setting [1], 0.286; under setting [2], 0.912; under setting [3], 2.55; (compound: thalidomide) 2.04.

As for LYCEICGFQCTQKGNLLRHIKL [46L_47Y_49E_50I_52G_53F_54Q_55C_67L_, Q9UKT9], the “log2 fold change of degron read counts” value is, setting by setting: under setting [1], 3.53; under setting [2], 3.71; under setting [3], 2.78; (compound: thalidomide) 1.8.

Regarding LFCEICGFQCTQKGNLLRHIKL [46L_47F_49E_50I_52G_53F_54Q_55C_67L_, Q9UKT9], the “log2 fold change of degron read counts” value by setting is: under setting [1], 3.43; under setting [2], 3.41; under setting [3], 1.96; (compound: thalidomide) 2.09.

As to LDCEICGFQCTQKGNLLRHIKL [46L_47D_49E_50I_52G_53F_54Q_55C_67L_, Q9UKT9], the “log2 fold change of degron read counts” value is -0.786 under setting [1], -1.68 under setting [2], -1.53 under setting [3] and -0.616 (compound: thalidomide).

As for LSCEICGFQCTQKGNLLRHIKL [46L_47S_49E_50I_52G_53F_54Q_55C_67L_, Q9UKT9], the “log2 fold change of degron read counts” value under setting [1] was 2.4, the “log2 fold change of degron read counts” value under setting [2] was found to be 1.95, the “log2 fold change of degron read counts” value under setting [3] came to 0.752 and the “log2 fold change of degron read counts” value (compound: thalidomide) came to 1.19.

Consider LQCEICGFQCTQKGNLLRHIKL [46L_47Q_49E_50I_52G_53F_54Q_55C_67L_, Q9UKT9], for which the “log2 fold change of degron read counts” value was 0.99 under setting [1], 0.223 under setting [2], 1.43 under setting [3] and 3.3 (compound: thalidomide).

For LECEICGFQCTQKGNLLRHIKL [46L_47E_49E_50I_52G_53F_54Q_55C_67L_, Q9UKT9], the “log2 fold change of degron read counts” value by setting is: under setting [1], -0.896; under setting [2], -1.36; under setting [3], 0.772; (compound: thalidomide) 2.01.

Take LACEICGFQCTQKGNLLRHIKL [46L_47A_49E_50I_52G_53F_54Q_55C_67L_, Q9UKT9]: the “log2 fold change of degron read counts” value is, setting by setting: under setting [1], 3.16; under setting [2], 2.06; under setting [3], 0.631; (compound: thalidomide) 0.66.

Take LCCEICGFQCTQKGNLLRHIKL [46L_47C_49E_50I_52G_53F_54Q_55C_67L_, Q9UKT9]: the “log2 fold change of degron read counts” value by setting is: under setting [1], 1.95; under setting [2], 1.72; under setting [3], 1.6; (compound: thalidomide) 1.91.

Regarding LWCEICGFQCTQKGNLLRHIKL [46L_47W_49E_50I_52G_53F_54Q_55C_67L_, Q9UKT9], the “log2 fold change of degron read counts” value is, setting by setting: under setting [1], 3.2; under setting [2], 3.49; under setting [3], 2.53; (compound: thalidomide) 1.13.

On to LICEICGFQCTQKGNLLRHIKL [46L_47I_49E_50I_52G_53F_54Q_55C_67L_, Q9UKT9], for which the “log2 fold change of degron read counts” value under setting [1] is 0.761, the “log2 fold change of degron read counts” value under setting [2] was 2.3, the “log2 fold change of degron read counts” value under setting [3] was determined as 2.38 and the “log2 fold change of degron read counts” value (compound: thalidomide) worked out at 3.

In the case of FMCEQCGAPFTQKGNLLRHIKL [46F_47M_49E_50Q_52G_53A_54P_55F_67L_, Q9UKT9], the “log2 fold change of degron read counts” value was -0.389 under setting [1], -0.627 under setting [2], 1.41 under setting [3] and -0.399 (compound: thalidomide).

As to FTCEICGHIFTQKGNLLRHIKL [46F_47T_49E_50I_52G_53H_54I_55F_67L_, Q9UKT9], the “log2 fold change of degron read counts” value under setting [1] was -2.87, the “log2 fold change of degron read counts” value under setting [2] is -3.7, the “log2 fold change of degron read counts” value under setting [3] was -2.68 and the “log2 fold change of degron read counts” value (compound: thalidomide) was -2.59.

Take FGCDICGANFTQKGNLLRHIKL [46F_47G_49D_50I_52G_53A_54N_55F_67L_, Q9UKT9]: the “log2 fold change of degron read counts” value runs as follows: under setting [1], -0.278; under setting [2], -0.474; under setting [3], 0.0264; (compound: thalidomide) -0.564.

Take FYCNQCGRHFTQKGNLLRHIKL [46F_47Y_49N_50Q_52G_53R_54H_55F_67L_, Q9UKT9]: the “log2 fold change of degron read counts” value is -2.11 under setting [1], -2.71 under setting [2], -2.01 under setting [3] and -2.05 (compound: thalidomide).

As to FRCNQCGHLFTQKGNLLRHIKL [46F_47R_49N_50Q_52G_53H_54L_55F_67L_, Q9UKT9], the “log2 fold change of degron read counts” value is -2.18 under setting [1], -2.82 under setting [2], -2.46 under setting [3] and -2.45 (compound: thalidomide).

LFCNQCGFACTQKGNLLRHIKL [46L_47F_49N_50Q_52G_53F_54A_55C_67L_, Q9UKT9]: the “log2 fold change of degron read counts” value is -0.744 under setting [1], -1.36 under setting [2], -1.06 under setting [3] and -1.14 (compound: thalidomide).

Turning to LACNQCGFECTQKGNLLRHIKL [46L_47A_49N_50Q_52G_53F_54E_55C_67L_, Q9UKT9], the “log2 fold change of degron read counts” value is, setting by setting: under setting [1], -2.6; under setting [2], -2.34; under setting [3], -2.97; (compound: thalidomide) -2.24.
